RORgamma inh = ROR gamma (mouse) transcription inhibition. Drosophila S2 Gal4-RORgamma UAS-luciferase reporter, 20 h. Potency, µM (top dose mostly 53.6 µM), most hits filed as inhibitors. 310,000 compounds, 5.4% hits. AID 2551; further: nearly all actives have a fitted effect of over 60% in size
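Luminescence from a UAS-regulated Photinus luciferase reporter in stably transfected Drosophila Schneider cells is measured; decreased signal marks ROR gamma inhibition. Fusion expression is induced by 700 uM copper sulfate for 20 hr.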
Six1-Eya2 blk = inhibitors of human Six1/Eya2 interaction; activity change, % (no concentration beside the values); AID 651725; 360,000 compounds, 0.56% hits; AlphaScreen GST-Six1/His-Eya2 binding, biochemical; stronger effect = lower value; Q15475+O00167; in the data active means activity change below about -65%; inconclusive means mostly about -30% to -63%
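Compounds are tested against tagged Six1 and Eya2 proteins bridged by glutathione donor and nickel acceptor beads; after a one-hour incubation at 37 °C without light, AlphaScreen emission is recorded.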
PKM2 activator = PKM2 (human) enzyme activation. P14618. purified PKM2, Kinase-Glo ATP luminescence, activation; response scale: 0% is enzyme alone, no compound. Potency, µM (top dose mostly 57.5 µM), usual class: activators. 260,000 compounds, 0.34% hits. AID 1631; further: nearly all actives have a fitted effect of over 55% in size
Target sequence (P14618 whole entry, looked up): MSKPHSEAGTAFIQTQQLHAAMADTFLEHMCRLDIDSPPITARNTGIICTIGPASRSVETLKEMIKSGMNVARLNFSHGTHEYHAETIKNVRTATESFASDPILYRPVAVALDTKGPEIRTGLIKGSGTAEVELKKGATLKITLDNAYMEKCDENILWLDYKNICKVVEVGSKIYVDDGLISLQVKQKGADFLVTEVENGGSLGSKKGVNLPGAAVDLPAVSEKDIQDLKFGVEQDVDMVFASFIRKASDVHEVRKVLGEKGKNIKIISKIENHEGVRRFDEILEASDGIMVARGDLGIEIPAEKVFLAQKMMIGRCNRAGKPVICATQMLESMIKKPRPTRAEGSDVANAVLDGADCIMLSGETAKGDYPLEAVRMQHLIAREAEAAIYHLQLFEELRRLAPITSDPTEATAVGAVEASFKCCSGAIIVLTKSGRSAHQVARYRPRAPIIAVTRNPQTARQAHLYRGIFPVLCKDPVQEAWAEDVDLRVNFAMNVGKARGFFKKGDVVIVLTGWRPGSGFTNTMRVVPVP
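Purified hPK-M2 (>95%) run at intermediate activity with 0.1 mM ADP and 0.5 mM PEP in 50 mM imidazole pH 7.2, KCl, MgCl2; 1 h room temperature. ATP formed read by Kinase-Glo luminescence; normalized to uninhibited and no-enzyme controls.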
CtBP-E1A inh = CtBP/E1A binding inhibition | activity change, % (no concentration beside the values) | 340,000 compounds, 0.49% hits | AlphaScreen GST-E1A/His-CtBP binding, 1536-well; stronger effect = lower value; in the data active means activity change below about -65%; inconclusive means mostly about -30% to -63%
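GST-E1A and His-tagged CtBP (125 nM each as 5X stock) were preincubated with pin-transferred compound for 2 h at 37 °C in the dark, then glutathione donor and nickel acceptor beads were added for 1 h before AlphaScreen reading.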
Gal4-VP16 FLuc = counter-screen for ROR gamma inhibitors: Gal4-VP16 reporter. Drosophila S2 Gal4-VP16 UAS-luciferase, luminescence, 20 h. Potency, µM (titrated, usually from 53.6 µM), hits mostly inhibitors. 310,000 compounds, 3.5% hits. AID 2546;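 further: Gal4-VP16 expression switched on by copper sulfate through the metallothionein promoter; nearly all actives have a fitted effect of over 50% in size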
A number is an active result; 0 = inactive; ? = inconclusive; - = no result given; [ ] = another dose, or the depositor's remark. The list is not random: actives were taken first. Their share in the collection is about 5.6%. Unless noted, the call rests on the fitted dose curve; in most records, active means well fitted curve in the direction sought with a large enough effect; inconclusive means small, poorly fitted or top-dose-only effect, or another doubt; inactive means no such curve, though single readings can be large; an effect the other way counts as inactive or inconclusive.

SMILES	RORgamma inh	Six1-Eya2 blk	PKM2 activator	CtBP-E1A inh	Gal4-VP16 FLuc
COc1ccccc1OCCn1c(=O)n(C)c2ccccc21	0	0	0	0	0
Cc1nn(Cc2c(Cl)cccc2Cl)c(Cl)c1/C=N/NC(=O)c1cccnc1	0	0	0	0	0
Cc1ccc(-n2c(-c3ccco3)n[nH]c2=S)cc1	11µM	0	0	0	?
COC(=O)Oc1ccc(/C=N/NC(=O)CSCc2ccc(Cl)cc2)cc1OC	0	0	0	-	16µM
CCCCCOc1ccc(Br)cc1CSC(=N)N	0	0	0	-	7.1µM
Cc1cccc(-c2ncc(S(=O)(=O)C(C)(C)C)c(N)n2)c1	0	0	0	0	0
CC(=O)Nc1ccc(NCN2C(=O)[C@@H]3[C@H]4CC[C@H](C4)[C@@H]3C2=O)cc1	0	0	0	0	0
COc1cccc(N=Nc2ccc3ccccc3c2O)c1	8.91µM	-81.9	0	-	?
Cc1nc(NC(N)=S)sc1C(=O)Nc1ccccc1	11µM	0	0	0	0
CCCCCCCCCCCC	0	-	-	-	0
Cc1ccc(-c2csc(NC(=O)c3ccccc3F)c2C(=O)O)cc1	0	-70.4	-	-	0
CCCOC(=O)c1ccc(Oc2c(-c3ccc(O)cc3O)n[nH]c2C)cc1	?	0	0	0	0
COc1ccc(Br)c(Cn2c(C)c(C(=O)NCc3ccc(F)cc3)sc2=O)c1	-	0	-	0	-
C[C@@H]1CC[C@H]2C(=O)O[C@H](CN=[N+]=[N-])CN2[C@@H]1c1ccc(Br)cc1	0[10 µM]	-	-	-	0[10 µM]
COc1cccc(N2CCN(C(=O)c3cc4c(=O)n(Cc5ccccc5)ccc4nc3C)CC2)c1	0	0	0	0	0
COc1ccc(C(O)c2ncc(-c3ccccc3C)[nH]2)cc1 (stereo not drawn)	-	0	-	0	-
Cc1ccccc1NC(=O)c1c(-c2ccccc2)noc1C	0	0	0	0	0
O=C(NCc1ccc2c(c1)OCO2)c1ccc(S(=O)(=O)N2CCOCC2)cc1	0	0	0	0	0
COc1ccc(CCN(Cc2ccccn2)C(=S)Nc2cccc(SC)c2)cc1OC	10µM	0	0	0	0[10 µM]
C=CCn1c(SCC(=O)Nc2sccc2C(N)=O)nc2sc(C)c(C)c2c1=O	0	0	0	0	0
O=c1c(Br)c(Br)cnn1-c1ccccc1	3.2µM	0	0	0	5µM
Cc1ccc(C2(C(=O)N3CCC(n4nc(-c5ccccc5)oc4=O)CC3)CC2)cc1	0	0	-	-	0
Cc1cc2nc(-c3ccco3)c(Cc3ccccc3C(F)(F)F)n2c(C)c1Br	-	0	-	0	-
CCCC(=O)NC(c1ccc(C)cc1)c1ccc2cccnc2c1O (stereo not drawn)	1.6µM	-66	0[11.5 µM]	-90	2.2µM
CC(=O)c1ccc(Sc2nnnn2-c2ccccc2)c([N+](=O)[O-])c1	8.91µM	0	0	0	11.2µM
SMILES	RORgamma inh	Six1-Eya2 blk	PKM2 activator	CtBP-E1A inh	Gal4-VP16 FLuc
O=C(Nc1nccs1)c1ccc(S(=O)(=O)NCC2CCCCC2)cc1	11.2µM	0	0	0	0
CCOc1ccccc1NC(=O)c1c(NC(=O)CNCc2ccco2)sc2c1CCC2	?	-	0	-	5.6µM
O=C(NC(=S)N1CCN(Cc2ccc3c(c2)OCO3)CC1)c1ccc(Cl)cc1	0.447µM	0	0	0	0.631µM
CC1(NC(=O)Cc2ccc(S(=O)(=O)N3CCOCC3)s2)CCS(=O)(=O)C1 (stereo not drawn)	-	0	-	0	-
COc1ccc(/C=C/C(=O)NC(=S)N2CCN(c3ccccn3)CC2)cc1	2.51µM	0	0	?	12.6µM
CC1CC(C)(C)NC(=S)N1CCC(=O)NCCc1ccc(Cl)cc1 (stereo not drawn)	1.58µM	0	-	0	7.94µM
CCn1c(=O)cc(SCC(=O)NCC2CCCO2)c2ccccc21 (stereo not drawn)	0	0	0	0	0
CC(C)OC(=O)C(C(=O)OC(C)C)=C1SC=CS1	0[10 µM]	-	-	-	0
C=CCN(C(C(=O)OC)C(C)C)S(=O)(=O)C=C (stereo not drawn)	0	-	-	-	0
Cc1nc(NCc2ccccc2)c2nc(-c3ccccc3)n(CCN3CCCCC3)c2n1	11µM	-	0	-	0
Oc1[nH]c2c(Cl)cc(Cl)cc2c1N=NC(=S)NCC1CCCO1 (stereo not drawn)	1.3µM	0	0	0	1.1µM
COc1ccc(Cn2c3nc4ccccc4nc3c3c(=O)n(Cc4ccco4)cnc32)cc1	10µM	-	?	-	?
O=C(NNC(=S)Nc1ccc(F)cc1)c1ccccc1OC(F)F	2.82µM	0	0	0	0
O=S(=O)(c1ccc(Cl)c(NC(=S)N/N=C/c2ccc(O)cc2)c1)N1CCOCC1	10µM	?	0	0	6.3µM
Cc1cc(N2CCOCC2)nc2ccc(NC(=S)N3CCN(c4ccccc4)CC3)cc12	?	0	0	0	0
O=C(NC1CC1(c1ccccc1)c1ccccc1)c1ccccc1 (stereo not drawn)	-	0	-	0	-
Cc1cc(C)cc(NC(=S)N2CCCC2)c1	13µM	0	0	0	?
O=c1c2ccccc2[nH]c(=S)n1CCCN1CCN(c2ccccc2F)CC1	3.5µM	0	-	-	8.9µM
ON=Cc1ccnc2ccccc12	-	0	-	0	-
Cc1ccc(-c2nn(-c3ccccc3)cc2/C=N/NC(=O)c2ccncc2)o1	2.82µM	0	0	0	11.2µM
O=C(CC1C=Cc2ccccc2N1C(=O)c1ccccc1)c1ccccc1 (stereo not drawn)	0	0	0	-	0
CCOc1ccc(NC(=S)NCc2ccc3c(c2)OCO3)cc1	7.9µM	0	0	0	?
Cc1cc(C)n2nc(S(=O)(=O)NC(C)(C)C)nc2n1	0	0	0	0	0
Cc1cc(-c2nnc(SCC(=O)NC3CCCC3)o2)no1	0	0	0	0	0
COc1ccccc1OS(=O)(=O)c1ccc(NC(C)=O)cc1	0	0	0	0	0
SMILES	RORgamma inh	Six1-Eya2 blk	PKM2 activator	CtBP-E1A inh	Gal4-VP16 FLuc
C/C(=N\NC(=O)Cc1ccc(Cl)cc1)c1ccccc1O	0.28µM	0	0	0	0.32µM
O=C(NC(=S)Nc1cc(C(F)(F)F)ccc1Cl)c1ccccc1	2.5µM	0	0	0	?
O=C(COC(=O)C1CC1)Nc1ccc(S(=O)(=O)N2CCOCC2)cc1	-	0	-	0	-
S=c1[nH]cnc2sc(Nc3ccccc3)nc12	1µM	?	0	-	2.5µM
Cc1ccc(CNCc2cc3c(C(C)(C)C)nn(-c4ccccc4)c3[nH]c2=O)cc1	?	0	0	0	13µM
Cc1ccc(NNC(=S)Nc2ccc(C(C)C)cc2)c(C)c1	11.2µM	0	0	0	?
COC(=O)c1c(-c2ccccc2)noc1C	0	0	0	0	0
Cc1cc(N2CCCCC2)nc(NCc2ccccc2)n1	20µM	0	0	0	?
COc1ccccc1N1C(C)=CC(=C(C#N)c2nc3ccccc3s2)C=C1C	7.08µM	0	0	0	?
O=C(Nc1ncccc1O)c1ccc(S(=O)(=O)Nc2ccccc2)cc1	-	0	-	0	-
Cc1ncc2c(n1)NC(=O)NC2	-	0	-	0	-
O=[N+]([O-])c1ccccc1NS(=O)(=O)c1ccccc1	-	0	-	0	-
CC(NC(=O)NC(N)=O)(C(F)(F)F)C(F)(F)F	0	0	0	0	0
O=[N+]([O-])c1ccc(Nc2nc(NCCO)nc(N3CCCC3)n2)cc1	0	0	0	0	0

Screening data from PubChem BioAssay.
